High-throughput results: PubChem, National Center for Advancing Translational Sciences (NCATS)
Most compounds without a hit are left out; they make up all but 21% or so of the library.
Shiga toxin inh: A qHTS for Small Molecule Inhibitors of Shiga Toxin; inhibition, % at 38.7 µM; AID 2315, 2010; Vero cells, Shiga toxin protein synthesis inhibition reporter; 290,000 tested, 9.2% active; in the data active means inhibition mostly above about 28%, no sharp cut-off; inactive means mostly below about 43%; further: 0% is about no effect
HCV inhibitor: qHTS Assay for Inhibitors of Hepatitis C Virus (HCV); AID 651820, 2012; Potency, µM (titrated, usually from 41.8 µM), for the others: top-dose activity change, negative = inhibition, usual class: inhibitors; Huh7.5.1 HCVcc-Cre infection, luciferase reporter, 44 h; 340,000 tested, 3.4% active; further: potency means the concentration at half of the fitted maximal effect; on the % scale 0 is the no-effect control and ±100 the full control effect
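After 44 h co-culture of compound, cells and HCVcc-Cre (~0.5 moi), substrate is added for 15 min at room temperature and luciferase measured over 15 sec. Cells were seeded at 1,000/well and pre-cultured 4 h.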
CHX counter: Cycloheximide Counterscreen for Small Molecule Inhibitors of Shiga Toxin; AID 2314, 2010; max response, %; 300,000 tested, 12% active; cell reporter, cycloheximide protein synthesis inhibition counterscreen; in the data active means max response mostly above about 13%, no sharp cut-off; inactive means mostly below about 14%; further: read at 38.3 µM for the half of the compounds with a filed dose; 0% is about no effect
Pf growth 96h: Primary qHTS for delayed death inhibitors of the malarial parasite plastid, 96 hour incubation. P. falciparum luciferase reporter growth, 96 h. Potency, µM (doses to about 28.7 µM), without a hit: at the top dose activity change, negative = inhibition, usual class: inhibitors. 320,000 tested, 6.9% active. AID 504834, 2011; further: potency means the concentration at half of the fitted maximal effect; on the % scale 0 is the no-effect control and ±100 the full control effect
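Luminescence readout: decreased luciferase signal marks inhibited growth of reporter-expressing P. falciparum in infected red cells (2% hematocrit, 0.05% parasitemia final), exposed to compound two generations (96 h, 37 C, 5% CO2).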
HCMV inh: qHTS Assay for inhibitors of the human cytomegalovirus (HCMV); HFF cells, HCMV-luciferase reporter, 72 h; hits give low values; activity change, negative = inhibition, % at 57.5 µM; 410,000 tested, 4.5% active; in the data active means activity change below about -60%; inconclusive means no clear call, values can overlap the other calls; inactive means above about -39%; further: on the % scale 0 is the no-effect control and ±100 the full control effect
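Two-dose cell screen: HFF monolayers treated with compounds and infected with luciferase-expressing HCMV at 1 PFU/cell, 72 h at 37C, then lysed for luciferase measurement.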
Pf growth 48h: Primary qHTS for delayed death inhibitors of the malarial parasite plastid, 48 hour incubation | P. falciparum luciferase growth in erythrocytes, 48 h | Potency, µM (highest dose often 28.7 µM), without a hit: at the highest dose activity change, negative = inhibition, actives largely listed as inhibitors | 310,000 tested, 5.9% active | AID 504832, 2011; further: potency means the concentration at half of the fitted maximal effect; on the % scale 0 is the no-effect control and ±100 the full control effect
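Growth was read as firefly luciferase luminescence after a 48 h, 37 C, 5% CO2 exposure of compounds to reporter-bearing P. falciparum cultures (0.1% parasitemia, 2% hematocrit final) in Albumax-supplemented RPMI 1640.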
Numbers without * were called inactive; ? = inconclusive; / = not tested or not shown; + = active, no number; [ ] = dose if it differs, or a comment. Unless noted, the call rests on the fitted dose curve; in most records, active means well fitted inhibition curve with a large enough effect; inconclusive means small, poorly fitted or top-dose-only effect, or another doubt; inactive means no such curve, though single readings can be large or run the other way.

SMILES	Shiga toxin inh	HCV inhibitor	CHX counter	Pf growth 96h	HCMV inh	Pf growth 48h
Cc1ccc(C(=O)Nc2nnc(C3CCCCC3)s2)o1	90*	6%	21*	/	73	262%
O=C1/C(=C/c2ccco2)CCc2ccccc21	61*	-7%	77*	?	-38	338%
CC1(C)Cc2c(c(N3CCOCC3)nc3sc4c(NN)ncnc4c23)CS1	-15	?	-5	/	-88*	?
O=C(/C=C/c1cccc(Cl)c1)c1ccc([N+](=O)[O-])o1	/	2.5µM*	/	?	-100*	?
CCc1ccc(Sc2cc(C(=O)NCCCN3CCC(C)CC3)c3ccccc3n2)cc1	/	/	/	/	-77*	/
Cc1cccc(C)c1OCC(=O)Nc1cccc(S(=O)(=O)N2CCCC2)c1	/	8.9µM*	/	?	-24	?
O=C(Nc1ncc([N+](=O)[O-])s1)c1ccccc1Br	65*	-2%	50*	?	-3	14%
Cc1c(C=O)c2ccccn2c1C(=O)c1cccs1	-8	?	3	1%	-34	?
O=C(NCc1ccccc1)c1csc2c1CCCCC2	46	-10%	22	/	-25	/
Cc1ccc(OCC(=O)Nc2ccc(S(=O)(=O)Nc3cc(C)on3)cc2)c(Br)c1	/	/	/	/	5	/
COc1cc(/C=N/NC(=O)CN(Cc2ccccc2)S(=O)(=O)c2ccc3c(c2)OCCO3)ccc1O	-10	?	0	-15%	-17	-16%
COc1cccc2oc3ccc(C#CC4(N)CCCCC4)cc3c(=O)c12	24*	?	21*	-80%	19	-23%
CCN(C#N)c1nc(N(C)C)nc(N(C)C)n1	5	10µM*	-7	-11%	-12	0%
c1ccc(-c2cnc(-c3ccccn3)nn2)cc1	/	0.5µM*	/	/	35	/
Cc1cn2c(=O)c(C(=O)N3CCN(c4ccccc4Cl)CC3)cnc2s1	/	-1%	/	23%	-38	46%
Cn1c(COc2ccccc2)nnc1SCCSc1nnc(COc2ccccc2)n1C	-17	?	-1	1%	-65*	-6%
Cc1cc(C(=O)CN2C(=O)NC3(CCCc4sccc43)C2=O)c(C)n1-c1ccccc1 (stereo not drawn)	29*	?	39*	?	16	?
Cc1ccc(NC(=O)c2ccc(F)cc2)nc1	-2	4%	2	5.2µM*	-6	-9%
O=C(CCCOc1ccccc1)Nc1cccc([N+](=O)[O-])c1	82*	9%	21*	14%	-33	21%
O=C(NCc1ccco1)c1nn2c(C(F)(F)F)cc(-c3cccs3)nc2c1Cl	-16	?	-1	/	38	3%
COc1ccc2cc(-c3nc4ccc(C(=O)O)cc4[nH]3)c(=O)oc2c1	/	/	/	/	-16	/
CCOc1cccc(C(=O)N(Cc2ccc(F)cc2)Cc2ccco2)c1	/	/	/	/	16	/
CC(C)C(=O)Nc1cccc(-c2nc3ncccc3o2)c1	/	8%	10	-8%	96	-13%
Cc1ccc2sc(NNC(=O)c3cc(-c4cccs4)nc4ccccc34)nc2c1C	-7	-3%[8.37 µM]	-2	10µM*	13	?
CCCCSc1nc(CCC)cc(=O)[nH]1	-16	1%	10	-9%	31	22%
SMILES	Shiga toxin inh	HCV inhibitor	CHX counter	Pf growth 96h	HCMV inh	Pf growth 48h
COc1ccc(/C=N/NC(=O)CN2CCCc3ccccc32)c(OC)c1	-6	6%	1	12%	103	-15%
CC(C)Oc1ccc(C(=O)Nc2ccc(N3CCCCC3)cc2)cc1	22	-14%	-2	?	-22	?
O=C(Nc1ccccc1C(=O)Nc1ccccc1)c1ccco1	30	-6%	6	?	9	2%
CCOc1ccc(S(=O)(=O)NCc2ccncc2)cc1NC(=O)c1ccccc1	/	1.8µM*	/	?	-87*	1%
Cc1ccc(C(=O)Nc2ccc(C(=O)O)cc2)cc1S(=O)(=O)NCc1ccccc1	18	-14%	-6	?	-24	16%
Cc1cc(=O)[nH]c2nnc(SCc3ccc(F)cc3)n12	/	/	/	/	14	/
O=C(CCCc1ccccc1)Nc1ccccc1C(F)(F)F	/	12%	13*	?	34	31%
CC1CN(CC(=O)NN=C(c2ccccc2)c2ccccc2)CC(C)O1 (stereo not drawn)	15	16%	1	-18%	-16	?
COc1ccc(C(=O)Sc2ccc(C)cc2)cc1OC	77*	-9%	34*	?	39	-21%
O=c1cc(CNc2ccc(Br)cc2)nc2sccn12	56*	-6%	28*	22%	11	47%
C=C1C(=O)OC2C1CCC(C)=C1C(=O)C3OC3(C)C12 (stereo not drawn)	/	10µM*	/	/	-78*	/
CCCNC(=S)N1CCN(C(c2ccccc2)c2ccccc2)CC1	5	-13%	-3	?	-35	?
CCOC(=O)c1ccc(N=C2S/C(=C\c3cc(C)n(-c4cccnc4)c3C)C(=O)N2C)cc1	-11	0%	-3	?	4	/
CCN(CC)CCNC(=O)c1c(O)c2ccccc2n(Cc2ccccc2)c1=O	-20	?	-4	4.1µM*	22	12µM*
Cc1ccccc1CC(=O)Nc1ccc2c(c1)CCC2	9	-15%	13	0%	-29	5%
COc1ccc(CC(=O)Nc2cccc(-c3nnc(-c4ccco4)o3)c2)cc1	13	?	6	0%	?	?
Nc1c(Cl)ncnc1NCCO	-11	16%	-6	-15%	-19	6%
CN(C[C@@H](CC1CCCCC1)N(C[C@H](Cc1ccccc1)N(CCc1ccccc1)N=O)N=O)N=O	-11	15%	-3	12µM*	6	?
COc1ccc(Nc2nc(N)nc(COc3ccc(OC)cc3)n2)cc1	1	-6%	-2	40%	-1	0%
CCSC1=N/C(=C\c2ccccc2)C(=O)N1c1ccc(OC)cc1	12	10µM*	-5	?	?	?
O=C(CCCc1nc(-c2ccco2)no1)Nc1ccccc1[N+](=O)[O-]	/	/	/	/	8	/
Cc1ccc(N(CC(=O)Nc2cc(C)cc(C)c2)S(=O)(=O)c2c(C)noc2C)cc1	3	?	5	-5%	-85*	-14%
CCn1cc(CNC(=O)/C=C/c2cnn(C)c2)c(C)n1	14	25%	-1	2%	-30	25%
Cc1ccccc1Oc1cc(-n2ncc(Cl)c(Cl)c2=O)ncn1	23	?	14*	-29%	-105*	?
CC1(C)CC(=O)C(N=Nc2cccc(S(=O)(=O)N3CCOCC3)c2)=C(O)C1	-8	-4%	-2	44%	5	38%
O=C(Nc1ccccc1)OC[C@@H]1C=CS(=O)(=O)N1Cc1ccc(Br)cc1	/	/	/	/	-101*	/
Cc1ccc(C(=O)N2N=C(c3cccc(NS(C)(=O)=O)c3)CC2c2cccs2)cc1 (stereo not drawn)	-14	?	-3	?	-60*	19%[0.00184 µM]
